PubChem BioAssay (NCATS)
Inconclusive results are not listed. The source made the active and inactive calls. Calls follow the shape of the dose curve; as a rule, active = well fitted curve in the direction sought with a large enough effect; inconclusive = small, poorly fitted or top-dose-only effect, or another doubt; inactive = no such curve, though single readings can be large; an effect the other way counts as inactive or inconclusive.

Tests used:
[1] = qHTS Screen of the MIPE 4.0 Collection Against Ewings Sarcoma (RDES) (AID 1259252); also: nearly all actives have a fitted effect of over 35% in size; also: potency is read from the fitted curve at half-maximal effect
How it was run: (§1)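 Compound titrations go onto adherent log-phase cells 4 h after seeding, incubate 48 h at 37C, then CellTiter-Glo luminescence reports viability relative to DMSO and cell-free controls.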

[2] = qHTS Screen of the MIPE 4.0 Collection Against Ewings Sarcoma (TC71) (AID 1259253); also: nearly all actives have a fitted effect of over 40% in size; also: potency is read from the fitted curve at half-maximal effect
How it was run: as §1

[3] = qHTS Screen of the MIPE 4.0 Collection Against Ewings Sarcoma (EW8) (AID 1259255); also: nearly all actives have a fitted effect of over 35% in size; also: potency is read from the fitted curve at half-maximal effect
How it was run: as §1

[4] = P-glycoprotein substrates identified in KB-3-1 adenocarcinoma cell line, qHTS therapeutic library screen (AID 1346986); also: nearly all actives have a fitted effect of over 60% in size
How it was run: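 KB-3-1 parental cells and P-gp-overexpressing KB-8-5-11 (colchicine omitted during assay) plated at 500 cells/well, dosed in dose-response, incubated 72 h at 37 degree C. CellTiter-Glo luminescence read; KB-8-5-11 also tested with tariquidar.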

[5] = P-glycoprotein substrates identified in KB-8-5-11 adenocarcinoma cell line, qHTS therapeutic library screen (AID 1346987); also: nearly all actives have a fitted effect of over 65% in size; also: potency is read from the fitted curve at half-maximal effect
How it was run: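 KB-8-5-11: colchicine-selected sub-line of KB-3-1 over-expressing P-gp; assay medium lacked colchicine. 72 h drug exposure at 37 degree C, CellTiter-Glo.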

[6] = NS1 protein of Zika virus - qHTS assay to identify small molecule inhibitors in human HEK 293 cells (AID 1347053); also: nearly all actives have a fitted effect of over 55% in size; also: potency is read from the fitted curve at half-maximal effect
How it was run: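 HEK 293; 20 h pre-culture, 37 C/5% CO2; cpd 1 h pre-infection; ZIKV MR766, MOI = 0.5, 24 h, 37 C; TR-FRET NS1 readout (two anti-NS1 Abs); norm. to no-virus vs infected.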

[7] = qHTS Screen of the MIPE 4.0 Collection Against Ewings Sarcoma (TC32) (AID 1259256); also: nearly all actives have a fitted effect of over 45% in size; also: potency is read from the fitted curve at half-maximal effect
How it was run: as §1

[8] = qHTS assay to identify small molecule inhibitors of chordoma cells - UCH-2 (AID 1259356); also: series mostly up to about 46 µM

Measured: Potency

O=c1[nH]c(=O)n([C@H]2C[C@@H](O)[C@@H](CO)O2)cc1I
inactive: [1] | [4] | [5] | [6]
active: [2] 5.9 µM | [3] 5.26 µM

CC(C)=CCCC(C)=CCCC(C)=CCCC(C)=CCCC(C)=CCCC(C)=CCCC(C)=CCCC(C)=CCCC(C)=CCO
inactive: [1] | [2] | [3] | [5]

CCN1C[C@H](C)n2c(c(O)c3c(=O)n(Cc4ccc(F)c(Cl)c4)nc(C(=O)NC)c32)C1=O
not listed: [7] | [8]
inactive: all other assays above

Cc1cnc(-c2cc(N3CCN(C(=O)CCS(C)(=O)=O)CC3)ncc2Cl)c(C)c1
inactive: [1] | [2] | [3] | [5] | [6]

NC[C@H]1O[C@H](O[C@@H]2[C@@H](O)[C@@H](O[C@H]3O[C@H](CO)[C@@H](O)[C@H](N)[C@@H]3O)[C@H](N)C[C@@H]2N)[C@H](O)[C@@H](O)[C@H]1O
inactive: [1] | [2] | [3] | [5] | [6]

O=C(Nc1cccc2c(=O)cc(-c3nn[nH]n3)oc12)c1ccc(OCCCCc2ccccc2)cc1
active: [1] 16.6 µM | [2] 18.7 µM | [7] 18.7 µM

CC[C@H](C=C[C@@H](C)[C@H]1CC[C@H]2[C@@H]3CC=C4C[C@@H](O)CC[C@]4(C)[C@@H]3CC[C@]12C)C(C)C
inactive: [1] | [2] | [3] | [5]

C[C@H]1[C@H](O)O[C@@H]2O[C@@]3(C)CC[C@@H]4[C@H](C)CC[C@@H]1[C@@]24OO3
active: [1] 3.32 µM | [2] 1.48 µM | [3] 1.66 µM | [5] 18.7 µM | [6] 26.4 µM

CCNC(=O)Nc1ccc(Oc2ncnc(N)c2C=NOC)cc1Cl
inactive: [2] | [6]
active: [1] 8.33 µM | [3] 8.33 µM

O=C(CCCN1CCN(c2ccc(F)cc2)CC1)NC1c2ccccc2CSc2ccccc21 (stereo not given)
active: [1] 14.8 µM | [2] 16.6 µM | [7] 16.6 µM

Cc1cc2nc3c(=O)[nH]c(=O)nc-3n(CC(O)C(O)C(O)CO)c2cc1C (stereo not given)
inactive: [1] | [3] | [5] | [6]
active: [2] 26.4 µM

CC(NCCc1ccc(O)cc1)C(O)c1ccc(O)cc1 (stereo not given)
inactive: [1] | [2] | [3] | [5] | [6]

O=C(Nc1cccc(C(F)(F)F)c1)Nc1cc(S(=O)(=O)NC2CC2)ccc1-c1ccsc1
active: [1] 20.9 µM | [2] 20.9 µM | [7] 18.7 µM

COc1cc2nc(-c3cc(F)ccc3O)nc(N[C@@H]3CNC[C@@H]3C(C)(C)O)c2cc1OC
active: [1] 23.5 µM | [2] 20.9 µM | [3] 23.5 µM | [6] 9.35 µM

COc1cc(F)c(C(C)C)cc1-c1ccc(C(F)(F)F)cc1CN1C(=O)O[C@H](c2cc(C(F)(F)F)cc(C(F)(F)F)c2)[C@@H]1C
active: [2] 16.6 µM
inactive: [1] | [3] | [5] | [6]

CC1(C)[C@H]2CC[C@]3(C)[C@@H](C(=O)C=C4[C@@H]5C[C@@](C)(C(=O)O)CC[C@]5(C)CC[C@]43C)[C@@]2(C)CC[C@@H]1O
inactive: [1] | [2] | [3] | [5] | [6]

COc1cc(Cl)cn2c(-c3cccc(NC4CNC4)n3)cnc12
active: [1] 26.4 µM | [2] 23.5 µM
inactive: [3] | [5] | [6]

NC(N)=Nc1nc(CSCCC(N)=NS(N)(=O)=O)cs1
inactive: [3] | [5] | [6]
active: [1] 11.8 µM | [2] 18.7 µM

CN1CCN2c3ncccc3Cc3ccccc3C2C1 (stereo not given)
inactive: [1] | [2] | [7] | [8] | [5]

OC1CCC(Nc2ncc3nc(Nc4c(F)cc(F)cc4F)n([C@@H]4CCOC4)c3n2)CC1 (stereo not given in full)
inactive: [5] | [6]
active: [1] 18.7 µM | [2] 10.5 µM | [3] 9.35 µM

Cc1cc(NC(=O)Nc2ccc(N(C)C)cc2)c2cc(F)cc(F)c2n1
active: [3] 26.4 µM
not listed: [7] | [8]
inactive: all other assays above

CC(=O)OCC(=O)[C@@]1(O)CC[C@H]2[C@@H]3CCC4=CC(=O)C=C[C@]4(C)[C@@H]3[C@@H](O)C[C@@]21C
active: [2] 9.35 µM
inactive: [1] | [3] | [6]

CCCC1OC2C[C@@H]3[C@H]4CCC5=CC(=O)C=C[C@]5(C)[C@H]4C(O)C[C@]3(C)[C@]2(C(=O)CO)O1 (stereo not given in full)
active: [2] 13.2 µM | [3] 18.7 µM
inactive: [1] | [5] | [6]

CC(C)C[C@@H](C(=O)N[C@H](C(=O)OC1CCCC1)c1ccccc1)[C@H](O)C(=O)NO
active: [1] 26.4 µM | [2] 18.7 µM | [3] 18.7 µM | [5] 20.9 µM

N#CC1(c2cccc(C(=O)Nc3cc(Oc4ccc5nc(NC(=O)C6CC6)sc5n4)ccc3F)c2Cl)CC1
active: [1] 16.6 µM | [2] 16.6 µM | [3] 20.9 µM | [6] 2.35 µM
